Screening results (PubChem BioAssay)
The list is not random: actives were taken first. Their share in the collection is about 9.3%.
FLuc modulator – counter-screen for miR-21 project: firefly luciferase inhibitors or activators | hit rate 6.9% among 360,000 | AID 588342 | purified FLuc, Km substrates, luminescence inhibition | Potency, µM (doses to about 57.5 µM), actives largely listed as inhibitors | P08659; further: nearly all actives have a fitted effect of over 55% in size
Target sequence (P08659 whole entry, looked up): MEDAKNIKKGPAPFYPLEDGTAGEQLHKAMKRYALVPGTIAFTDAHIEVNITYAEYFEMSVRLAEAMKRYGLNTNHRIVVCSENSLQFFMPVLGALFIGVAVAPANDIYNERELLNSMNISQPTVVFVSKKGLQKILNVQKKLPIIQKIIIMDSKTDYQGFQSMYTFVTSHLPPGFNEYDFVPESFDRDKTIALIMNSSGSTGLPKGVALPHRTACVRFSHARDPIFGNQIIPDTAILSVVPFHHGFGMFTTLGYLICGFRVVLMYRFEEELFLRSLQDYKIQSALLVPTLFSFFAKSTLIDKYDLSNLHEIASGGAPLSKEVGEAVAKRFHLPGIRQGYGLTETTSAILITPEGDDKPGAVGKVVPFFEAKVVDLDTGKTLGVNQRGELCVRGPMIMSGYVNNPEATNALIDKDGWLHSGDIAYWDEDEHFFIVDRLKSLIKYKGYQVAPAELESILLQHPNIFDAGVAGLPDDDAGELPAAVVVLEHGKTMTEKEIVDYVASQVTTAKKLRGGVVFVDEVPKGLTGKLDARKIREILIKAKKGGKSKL
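Purified P. pyralis luciferase, 10 nM final, with Km-level 10 uM D-luciferin and 10 uM ATP in 50 mM Tris acetate pH 7.5, 10 mM Mg acetate, 0.01% Tween-20, 0.05% BSA; 6-point qHTS titration about 60 µM downward; luminescence read.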
Rab9 prom act – activators of Rab9 promoter; Potency, µM (highest dose often 9.22 µM), hits mostly activators; Huh7 Rab9 promoter-luciferase reporter, luminescence, 24 h; AID 485297; hit rate 2.8% among 320,000; further: nearly all actives have a fitted effect of over 60% in size
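Promoter activation is measured as luciferase luminescence in Huh7 cells stably transfected with a Rab9 promoter–luciferase construct, following 24 h compound exposure at 37 °C and 10 min reagent incubation at ambient temperature.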
ELG1 genotoxic – induces genotoxicity in HEK293T cells with luciferase-tagged ELG1. HEK293T ELG1-luciferase reporter, luminescence, 16 h. Potency, µM (highest dose often 46 µM), actives largely listed as activators. hit rate 1.3% among 330,000. AID 504466; further: nearly all actives have a fitted effect of over 60% in size
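Luminescence read-out: rising ELG1-luciferase signal, reflecting elevated ELG1 protein under genetic stress, flags genotoxic compounds. Cells were treated for 16 hr at 37 °C before ONE-Glo detection.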
ELG1 repair inh – ELG1-dependent DNA repair inhibition. Potency, µM (highest dose often 46.1 µM), hits mostly inhibitors. HEK293T ELG1-luciferase reporter, luminescence, 16 h; DNA damage induced by 5-fluorouridine. AID 504467. hit rate 2.3% among 330,000; further: nearly all actives have a fitted effect of over 55% in size
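In this reporter screen, reduction of luminescence relative to DMSO vehicle indicated activity. Compounds and 5-fluorouridine were added together to 2,000 cells per well, incubated for 16 hr at 37 °C, then developed with ONE-Glo.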
NPC1 prom act – activates the NPC1 promoter. Huh7 NPC1 promoter luciferase reporter, 24 h. Potency, µM (series often up to 9.22 µM), actives largely listed as activators. hit rate 2.4% among 320,000. AID 485313; further: nearly all actives have a fitted effect of over 60% in size
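Luminescence from an NPC1 promoter-driven luciferase reporter in stably transfected Huh7 cells was measured after 24 h compound treatment at 37 °C, followed by 10 min ambient incubation with luciferase detection reagent.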
SMN2 splice enh – increases expression of the SMN2 splice variant; HEK293 SMN2-luciferase splicing reporter, luminescence, 30-36 h; Potency, µM (titrated, usually from 46.1 µM), hits mostly activators; hit rate 2.8% among 210,000; AID 1458; further: nearly all actives have a fitted effect of over 55% in size
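qHTS luciferase splicing reporter: luminescence rises when SMN2 exon 7 is included in transfected HEK293 cells. Compound exposure lasted 30-36 h at 37C, with 4.5 mM final sodium butyrate as control, followed by a ONE-Glo read.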
Hits are given with their value; n = inactive; u = inconclusive; x = not tested or not shown; [ ] = dose if it differs, or a comment. The call rests on the fitted dose curve; in most records, active means well fitted curve in the direction sought with a large enough effect; inconclusive means small, poorly fitted or top-dose-only effect, or another doubt; inactive means no such curve, though single readings can be large; an effect the other way counts as inactive or inconclusive.

SMILES	FLuc modulator	Rab9 prom act	ELG1 genotoxic	ELG1 repair inh	NPC1 prom act	SMN2 splice enh
COc1ccc(Cl)cc1-c1nc(-c2ccncc2)no1	n	n	u	u	n	28µM
CCOC(=O)c1csc(COc2ccccc2Cl)n1	u	u	n	u	u	x
O=C(Nc1nc2ccc(F)cc2s1)C1=COCCO1	0.43µM	0.28µM	u	u	0.71µM	x
CC(=O)c1cccc(NC(=O)c2ccc3c(Cl)c4c(nc3c2)CCCC4)c1	u	n	n	n	n	n
Clc1nnc(NN=C2CCCC2)c2ccccc12	u	n	n	n	n	n
Cc1ccccc1CNC(=O)Cc1ccccc1[N+](=O)[O-]	17µM	4µM	u	u	u	14µM
N#CC1=C2SC=C(c3ccc(Br)cc3)N2CCCC1=O	5.4µM	1.6µM	n	u	u	16µM
COc1ccc(-c2nnn(CC(=O)N3CCN(c4ccccc4OC)CC3)n2)cc1	n	n	n	23µM	n	n
CC(C)(C)[C@H]1C=C(C(=O)NC2CC2)O[C@@H](OCc2ccc(CO)cc2)C1	n	n	n	n	n	x
Clc1ccc(N2CCN(Cc3nnc(-c4ccc5c(c4)OCO5)o3)CC2)cc1	n	x	x	x	x	n
O=C(Nc1nc2ccccc2s1)c1cc2c(s1)-c1ccccc1OC2	n	u	13µM	u	n	n
O=C(N/N=C/c1cc(Cl)cc(Cl)c1O)c1ccncc1	n	n	n	u	n	x
CCCCC(=O)N/N=C/c1sccc1C	n	n	n	n	n	n
CC(C)(C)c1ccc(/C=C2/SC(N3CCCC3)=NC2=O)cc1	12µM	n	n	n	n	x
Nc1c(NCc2ccccc2F)c(=O)[nH]c(=O)n1Cc1ccccc1	21µM	n	n	n	n	n
Cc1ccc(N2CC(C(=O)Nc3ccc(N4CCOCC4)cc3)CC2=O)cc1C (stereo unspecified)	n	n	n	n	n	x
c1ccc(C(Cc2nc(-c3ccccn3)no2)c2ccccc2)cc1	u	u	n	u	u	n
CC(C)[C@H](NC(=O)c1ccco1)C(=O)N(C)Cc1c(F)cccc1Cl	n	n	n	n	n	x
O=C(c1cc(-c2cccc(Cl)c2)nc2ccccc12)N1CCN(c2ccccn2)CC1	19µM	n	n	23µM	n	x
O=C(Cc1cccs1)Nc1ccc(C(=O)O)cc1	n	n	n	n	n	n
O=C(c1ccccc1)c1coc2c1C(=O)c1ccccc1C2=O	26.9µM	n	n	u	n	n
Nc1ccc(N=Nc2ccccc2)c2ccccc12	17µM	n	n	n	u	x
O=C(CNC(=O)c1cccs1)OCC(=O)c1ccc([N+](=O)[O-])cc1	n	n	n	n	n	x
COc1ccccc1N1CCN(CC(=O)Nc2ccccc2C(=O)NCCc2ccccc2)CC1	n	n	n	u	n	x
CC(=O)N1CCN(c2ccc(NC(=O)COc3ccc(Cl)cc3Cl)cc2)CC1	n	n	n	9.2µM	n	n
SMILES	FLuc modulator	Rab9 prom act	ELG1 genotoxic	ELG1 repair inh	NPC1 prom act	SMN2 splice enh
COc1ccccc1C(=O)OCC(=O)N1CCC(Cc2ccccc2)CC1	17µM	n	n	u	n	x
CC(OC(=O)c1ccc(S(=O)(=O)N2CCCCC2)cc1)C(=O)Nc1ccc(C(N)=O)cc1 (stereo unspecified)	n	n	u	u	n	x
Cc1nnc(SCc2ccc(F)cc2Cl)s1	23.9µM	u	u	u	3.55µM	u
Cc1ccc(-n2nc3c(=O)n(CC(=O)NCCc4ccco4)nc(C)c3c2C)cc1	n	n	n[9.26 µM]	n	n	x
Cc1ccc(-n2cc(CN3CCN(Cc4nccn4C)CC3)c(-c3ccc(F)cc3)n2)cc1	u	n	n	u	n	x
CCOc1ccc(NS(=O)(=O)c2cc(C(=O)N3CCCC3)ccc2Cl)cc1	n	n	n	n	n	x
Oc1ccc2ccccc2c1-c1sc(Nc2ccccc2)n[n+]1-c1ccc(F)cc1	n	n	n	n	n	x
COc1ccc2nc(N3CCN(C(=O)c4ccc5ncsc5c4)CC3)sc2c1	n	n	n	n	n	x
Cn1sc(NC(=O)c2cccc(Cl)c2)nc1=O	19µM	n	n	u	u	n
CCN(CC)C(=O)c1c([N+](=O)[O-])c(C(C)(C)C)nn1C	n	n	n	n	n	n
COc1ccc2c(c1)C(=O)CC(c1ccc3c(c1)OCCO3)O2 (stereo unspecified)	21.3µM	u	n	u	u	x
Clc1ccc(C2=Nn3c(nnc3-c3n[nH]c4c3CCC4)SC2)cc1Cl	n	n	u	u	n	10µM
COc1cccc(NC(=O)c2nnn(CCc3ccccc3)c2N)c1	15µM	n	u	u	n	u
O=C(Nc1cccnc1)c1ccc(-c2ccc(Cl)cc2)o1	6µM	u	n	u	u	n
Cc1nn(-c2ccccc2)c(Cl)c1/C=N/NC(=O)c1ccccc1NS(=O)(=O)c1cccs1	12µM	n	n	n	n	n
CC(=O)c1cccc(NC(=O)CSc2nc3c(=O)n(C)c(=O)n(C)c3n2C)c1	n	x	x	x	x	x
O=C(Nc1ccc(-c2nnc(-c3ccccc3)o2)cc1)C(F)(F)F	u	1.26µM	u	u	1.58µM	x
O=C(Nc1cccc(Cl)c1)c1ccccc1	13µM	u	16µM	u	u	x
COc1ccc(C(CNC(=O)c2ccc(NS(=O)(=O)c3cccc([N+](=O)[O-])c3)cc2)N2CCOCC2)cc1 (stereo unspecified)	n	n	n	n	n	x
CCOC(=O)N1CCN(C(=O)CN(c2ccccc2OC)S(=O)(=O)c2ccc(OC)cc2)CC1	n	n	n	n	n	x
O=C(OCc1nc2ccccc2s1)C1CCN(S(=O)(=O)c2cccs2)CC1	13.5µM	n	11.2µM	u	n	n
CN=C1S/C(=C\c2cc(C)n(-c3ccccc3F)c2C)C(=O)N1C	0.34µM	1.6µM	u	u	u	n
COCCCNC(=O)/C(C#N)=C/c1c(N2CCN(c3ccccc3)CC2)nc2c(C)cccn2c1=O	n	n[1.84 µM]	n	21µM	n	x
O=C(CCN1C(=O)/C(=C/c2cccs2)SC1=S)N1CCCCC1	15µM	n	n	u	n	x
CCCCOc1ccc(S(=O)(=O)Nc2ccc(-c3ccc(N4CCCCCC4)nn3)cc2)cc1	n	x	x	x	x	x
Cc1ccc(NC(=S)Nc2ccccn2)c(C)c1	8.49µM	2.82µM	u	u	u	x
CNC(=S)Nc1ccc(-c2nc3ccc(C)cc3s2)cc1	1.3µM	0.4µM	u	u	0.79µM	11µM
